Bioassay records: PubChem BioAssay, several laboratories
Exocytosis inh: blocks lytic granule exocytosis. TALL-104 LAMP-1 surface exposure, flow cytometry; cells stimulated with thapsigargin and PMA. inhibition, % at 10 µM. actives 0.66% (n = 360,000);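 active = inhibition above about 55%, limit read from the data; inconclusive = no clear call, values can overlap the other calls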
TLR4 MyD88 comp: blocks binding of human TLR4 to MyD88 | HeLa CL3-4 TLR4/MyD88 BLA complementation, FRET ratio | O00206+Q99836 | inhibition, % at 8.4 µM | actives 0.18% (n = 200,000) | AID 861; in the data active = inhibition above about 25%;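 note: 0% = vehicle and 100% = reference inhibitor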
TLR9-MyD88 inh: TLR9-MyD88 interaction inhibition; actives 0.21% (n = 340,000); CHO BLA complementation TLR9-MyD88, CCF4 FRET ratio; inhibition, % at 4.98 µM; Q9NR96+Q99836;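 active = inhibition above the mean over all tested compounds plus 3 SD, cut at about 21% in these data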;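 note: 0% = DMSO only wells and 100% = clavulanate BLA inhibitor control wells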
B2AR ag: agonists of human beta-2 adrenergic receptor inducing internalization; P07550; Am2.2-beta2AR cells, FAP receptor internalization, flow cytometry; response, % (concentration not given with the values); actives 0.43% (n = 340,000); AID 504454;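 active = response above a set limit, near 3 SD of response in nonfluorescent compounds, cut at about 42% in these data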
ABHD5 PLIN5 PPI: blocks binding of human ABHD5 to perilipin-5 | Q00G26+Q8WTS1 | Split G. princeps luciferase complementation, luminescence, 4 h | inhibition, % at 4 µM | actives 0.78% (n = 360,000) | AID 602281;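 active = inhibition above the mean inhibition across every tested compound plus 3 SD, cut at about 22% in these data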;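 note: 0% = DMSO only wells and the 100% control is not disclosed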
NOD2-RIPK2 inh: blocks binding of human NOD2 to RIPK2. O43353. AID 624267. CHO BLA complementation NOD2-RIPK2, CCF4 ratio. inhibition, % at 4.98 µM. actives 0.38% (n = 360,000); in the data active = inhibition above about 21%;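 note: 0% = vehicle only and 100% = reference blocker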
The depositor's hits bear a star; ? = inconclusive; / = no result given. Most compounds without a hit are left out; they make up all but 2% or so of the library.

SMILES	Exocytosis inh	TLR4 MyD88 comp	TLR9-MyD88 inh	B2AR ag	ABHD5 PLIN5 PPI	NOD2-RIPK2 inh
N#Cc1c(C#N)c(SSc2c(C#N)c(C#N)c(N)n2-c2ccccc2)n(-c2ccccc2)c1N	96*	/	0	-4	-6	-27
N#CC1=C(N)n2c(s/c(=C\c3ccco3)c2=O)=C(C#N)C1c1ccco1 (configuration not stated)	2	6	-13	-14	23*	-2
CCOC(=O)c1c(-c2ccccc2)csc1NC(=O)C1CCCO1 (configuration not stated)	2	-1	-8	0	-7	-10
Brc1ccc(-c2ccc(/C=N/Nc3nc(N4CCOCC4)nc(N4CCOCC4)n3)o2)cc1	8	-21	-1	8	-4	1
CCOC(=O)C1CCCCN1C(=O)c1ccc2nc(Cc3ccc(OC)cc3)oc2c1 (configuration not stated)	3	/	-9	8	5	-2
CCOC(=O)/C=C/C(=O)Nc1cccc([N+](=O)[O-])c1	22	14	5	7	44*	9
COc1ccc(C(=O)NN(C)c2nc(-c3ccccc3)nnc2C(F)(F)F)cc1	-2	3	0	49*	1	-5
CCSc1nc2ccccc2n1C(=O)/C=C/c1ccc(OC)c(OC)c1	2	-3	7	42*	20	3
CC(=O)C1CCC2C3CC=C4CC(SC(=N)N)CCC4(C)C3CCC12C (configuration not stated)	8	/	3	17	1	7
CCN(CC)c1ccc2c(C)cc(=O)oc2c1	-7	/	-19	3	11	-8
COCCNc1nc(NCCCN2CCCC2=O)c2sccc2n1	-11	/	/	/	-7	-7
Cc1ccc(-c2cc(NC=O)c3ncc(-c4cnn(C)c4)n3c2)cc1	-5	/	/	/	0	9
COC(=O)c1ccc(NCc2cc(O)ccc2O)cc1O	44	/	7	13	6	10
c1coc(-c2cnc3ccccc3n2)c1	-4	/	-11	/	-1	0
Cc1ccc(C(=O)Nc2nc(C(N)Cc3ccc(C(F)(F)F)cc3)cs2)cc1 (configuration not stated)	?	/	/	/	-16	9
Cc1cc(NC(=O)C(C)SCC(=O)N(C)CC(=O)Nc2ccc(F)cc2)no1 (configuration not stated)	-4	/	0	-7	23*	-4
CCOC(=O)COc1ccc(/C=C2\NC(=S)N(CC)C2=O)cc1	19	11	2	66*	1	-19
O=C1CSc2ccc(C(=O)Nc3cccc(S(=O)(=O)Nc4ccc(Br)cc4)c3)cc2N1	63*	8	-5	-2	-1	-16
CNS(=O)(=O)c1ccc(CNC[C@H]2O[C@@H](n3cc(C)c(=O)[nH]c3=O)C[C@@H]2O)cc1	-1	/	-11	/	2	3
CCOC(=O)c1ccc(NC(=O)COc2ccccc2CNCCc2ccccc2)cc1	69*	-3	-8	8	11	8
N#C/C(=C/c1cccc([N+](=O)[O-])c1)C(=O)Nc1ccccc1O	-4	/	5	57*	2	-4
COc1ccccc1CNc1nc(NCc2ccccc2)nc2ccsc12	25	/	/	/	18	-22
C=CCn1c(SCC(=O)NCC2CCCO2)nc2scc(-c3ccccc3)c2c1=O (configuration not stated)	0	/	-5	-11	4	1
O=C(CSc1nnc(-c2ccccn2)n1Cc1ccco1)c1ccc(-c2ccccc2)cc1	6	-1	-8	-4	57*	-6
CCCNC(=O)c1cc(C2CCCN(C(=O)C3CC3)C2)on1 (configuration not stated)	-6	/	/	/	0	-12
SMILES	Exocytosis inh	TLR4 MyD88 comp	TLR9-MyD88 inh	B2AR ag	ABHD5 PLIN5 PPI	NOD2-RIPK2 inh
COC(=O)c1cc(=O)n(CCc2ccc(OC)c(OC)c2)c(=Nc2ccc(F)c(Cl)c2)s1	-2	15	2	22	5	-4
CCOC(=O)C1=C(N)n2c(s/c(=C/c3ccco3)c2=O)=C(C(=O)OC)C1c1ccco1 (configuration not stated)	-1	-10	2	-8	9	15
O=C(CN1c2ccccc2S(=O)(=O)c2ccccc21)Nc1ccccc1F	0	/	1	-2	6	-1
COc1ccc(CC(=O)Nc2nc(-c3cc(OC)ccc3OC)cs2)cc1	1	9	3	15	-4	-13
O=c1[nH]c(NNC(=S)NC2CCCCC2)nc2c1C1(CCCC1)Cc1ccccc1-2	12	/	-10	68*	0	5
N#C/C(=C\c1cccs1)C(=O)c1ccccc1Cl	/	/	/	54*	/	/
Cc1ccc(C2/C(=C(/O)c3ccc(Br)cc3)C(=O)C(=O)N2Cc2ccco2)o1 (configuration not stated)	0	-7	4	0	23*	-7
Cc1cc(C)nc(NC(=O)CSc2nc3ccccc3s2)n1	-2	-13	-3	0	-5	1
Cn1c(C(=O)OCC(=O)NCc2ccco2)cc2sccc21	-2	0	9	-34	23*	2
COc1ccc(C/C(C)=N/NC(=S)Nc2ccc(Cl)cc2)cc1	-3	/	-6	58*	-2	-11
CCOc1ccc(/C=C2\SC(N3CCc4ccccc4C3)=NC2=O)cc1	-1	-5	-5	68*	-1	-6
Brc1ccc(CSc2nccn2-c2ccccc2)cc1	10	-3	10	-9	-1	22*
O=C1c2ccccc2-c2onc3ccc(Oc4ccccc4)c1c23	85*	-6	19	-111	7	9
COC(=O)C(C)Oc1cc(OC(C)C(=O)OC)c2c(-c3ccccc3)cc(=O)oc2c1 (configuration not stated)	63*	/	-4	6	-1	-5
Cc1ccccc1N(C(=O)c1snc(C(N)=O)c1N)C(C(=O)NCc1ccccc1)c1ccc(O)cc1 (configuration not stated)	64*	/	-13	-1	-8	1
O=C(c1cccs1)c1no[n+]([O-])c1C(=O)c1cccs1	82*	-7	-3	32	-2	-5
CC(=O)NC(c1ccccc1)c1nc(-c2cccc(C#N)c2)cs1 (configuration not stated)	-17	/	/	/	1	0
Cc1cccc(C)c1Cn1c(C)c(C(=O)NCc2ccc([N+](=O)[O-])cc2)sc1=O	-4	/	/	/	-4	-4
CCN(CC)c1ccc(/C=N/NC(=O)c2ccc3nc[nH]c3c2)c(O)c1	67*	/	-12	18	-1	-5
COc1cccc(OC)c1-c1nn2c(-c3cc(-c4ccccc4)n[nH]3)nnc2s1	-12	-8	7	100*	-3	11
O=c1[nH][nH]c2c1[C@@H](c1ccc(F)cc1)O[C@H](CCOCc1ccccc1)C2	3	/	/	/	11	-1
N#CC(C(O)c1ccccc1)N1CCOCC1 (configuration not stated)	-2	/	0	/	0	2
CN1CCN(c2ccc(NC(=S)NC(=O)/C=C/c3ccco3)cc2)CC1	57*	/	8	-11	-7	5
